PubChem BioAssay (EPA / NIEHS)
“And” between values parts separate entries of the source, which are not always exact repeats. Equal values may be shown once. Where a structure was tested more than once in an assay, its records may differ in their call. The source made the active and inactive calls. The calls were made as follows: active = hit-call score of the fitted dose curve at least 0.9, where 1 is the maximum; inactive = score below 0.9.

Key:
[1] = read-out: Interleukin-8 (IL8), CXCL8 (gene 3576); assay: BSK_MyoF_IL8: BioMAP Diversity Plus: MyoF Assay for Interleukin-8 (IL8) Biomarker Activity (AID 2284261); conditions: primary human lung fibroblasts
Method in brief: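 ELISA read-out of IL-8 from primary human lung fibroblasts, 24 h post-dose; positive-direction curve fitting relative to DMSO vehicle baseline.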

Decorin, DCN (gene 1634) = assay: BSK_MyoF_Decorin: BioMAP Diversity Plus: MyoF Assay for Decorin Biomarker Activity (AID 2284265); conditions: primary human lung fibroblasts
Method in brief: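 Human lung fibroblasts in the MyoF system were exposed to compound for 24 h, after which decorin was quantified by ELISA. Activity was fitted in the positive direction relative to DMSO negative control.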

[2] = BSK_MyoF_SRB: Viability Assessment in the BioMAP Diversity Plus: MyoF Assay (AID 2284267); conditions: primary human lung fibroblasts;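 also: total protein by SRB absorbance in parallel cultures as cytotoxicity measure; cells assessed 24 h after compound addition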
Method: BSK_MyoF is a cell-based, multiplexed-readout assay that uses lung fibroblasts, […], with measurements taken at 24 hours after chemical dosing in a microplate: 96-well plate.BSK_MyoF_SRB is an assay component measured in the BSK_MyoF assay. It measures 0.1% sulforhodamine related to cell death using Sulforhodamine staining technology.Data from the assay component BSK_MyoF_SRB was analyzed at the endpoint, BSK_MyoF_SRB, in the positive analysis fitting direction relative to DMSO as the negative control and baseline of activity. Using a type of viability reporter, gain or loss-of-signal activity can be used to understand protein changes. […]
The levels of cell surface (or secreted, indicated by the prefix "s") biomarker endpoints were measured by ELISA. Overt cytotoxicity to cells in confluent adherent cultures (all systems other than the BT system) was assessed by measuring total protein levels using sulforhodamine B (SRB) staining in parallel cultures at the time of biomarker measurements, indicated as SRB endpoints. For proliferation assays for adherent cell types, individual cell types are cultured at sub-confluence and relative cell numbers quantified by SRB staining at time points optimized for each system (48 h: 3C and CASM3C systems; 72 h: BT and HDF3CGF systems; 96 h: SAg system). […] Plates were read after 6 h.

[3] = read-out: Matrix Metallopeptidase 1 (MMP1), MMP1 (gene 4312); assay: BSK_MyoF_MMP1: BioMAP Diversity Plus: MyoF Assay for Matrix Metallopeptidase 1 (MMP1) Biomarker Activity (AID 2284268); conditions: primary human lung fibroblasts
Method in brief: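 ELISA readout of MMP1 in primary human lung fibroblast cultures, 24 h post-dosing. Gain of signal versus DMSO vehicle control defines activity. Parallel SRB staining (0.1% after 10% TCA fixation, 560 nm) flags overt cytotoxicity.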

[4] = read-out: TIMP metallopeptidase inhibitor 1 (TIMP1), TIMP1 (gene 7076); assay: BSK_MyoF_TIMP1: BioMAP Diversity Plus: MyoF Assay for TIMP metallopeptidase inhibitor 1 (TIMP1) Biomarker Activity (AID 2284269); conditions: primary human lung fibroblasts
Method in brief: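 TIMP-1 levels were determined by ELISA in human lung fibroblasts treated for 24 h. DMSO served as negative control and baseline for upward curve fitting.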

[5] = IUF_NPC2c_oligodendrocyte_migration_120hr: Leibniz Research Institute for Environmental Medicine (IUF) 120-hour Neural Progenitor Cell Migration Assay for Oligodendrocyte Migration (NPC2c) (AID 2284297);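 also: O4-positive oligodendrocyte migration distance divided by radial glia migration distance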
Method in brief: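 Human fetal cortex-derived neural progenitor spheres (0.3 mm) were plated on poly-D-lysine/laminin in N2 differentiation medium and exposed to 7 concentrations for 120 h, with half-medium renewal at day 3. Oligodendrocyte migration distance was normalized to radial glia migration, relative to DMSO.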

[6] = IUF_NPC2a_radial_glia_migration_120hr: Leibniz Research Institute for Environmental Medicine (IUF) 120-hour Neural Progenitor Cell Migration Assay for Radial Glia Migration (NPC2a) (AID 2284298)
Method in brief: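 Single 0.3 mm primary human fetal-cortex (GW 16-19) NPC spheres were plated on poly-D-lysine/laminin in N2 differentiation medium and exposed from day 0 for 120 h, half-medium refreshed day 3. Migration distance came from Hoechst nuclei-density imaging, relative to DMSO.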

[7] = IUF_NPC2a_radial_glia_migration_72hr: Leibniz Research Institute for Environmental Medicine (IUF) 72-hour Neural Progenitor Cell Migration Assay for Radial Glia Migration (NPC2a) (AID 2284299)
Method in brief: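 Primary hNPC spheres, fetal brain GW 16-19, on PDL/laminin; DMEM/F12 3:1 + 1% N2. Compound dosed day 0, 7 conc. + SC, half-medium refresh day 3. 72 h brightfield, migration distance core-to-front (um), 4 directions averaged.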

[8] = IUF_NPC3_neuronal_differentiation_120hr: Leibniz Research Institute for Environmental Medicine (IUF) 120-hour Neuronal Differentiation Assay (NPC3) (AID 2284301)
Method in brief: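 Primary human fetal neural progenitor spheres (GW 16-19, 0.3 mm) plated on poly-D-lysine/laminin in N2 medium, exposed from day 0 for 120 h with half-medium refresh at day 3. TUBB3+ cells as percent of Hoechst nuclei in migration area; DMSO baseline.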

[9] = IUF_NPC4_neurite_length_120hr: Leibniz Research Institute for Environmental Medicine (IUF) 120-hour Neuronal Morphology Assay for Neurite Length (NPC4) (AID 2284302)
Method in brief: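 Human fetal cortex (GW 16-19) neural progenitor spheres, 0.3 mm, were plated on poly-D-lysine/laminin in N2 differentiation medium and exposed from day 0 for 120 h, half-feeding at day 3. Mean TUBB3+ neurite length (µm) came from skeletonized images, relative to DMSO.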

Q: Which outcome [1] does the source give for `CN(C)[C@@H]1C(=O)C(C(N)=O)=C(O)[C@@]2(O)C(=O)C3=C(O)c4c(O)cccc4[C@@](C)(O)[C@H]3[C@H](O)[C@@H]12` here?
A: inactive

Q: And the outcome (Decorin, DCN (gene 1634))?
A: inactive

Q: What about the outcome [2] of the same molecule?
A: inactive

Q: What about the outcome [3] of the same molecule?
A: inactive

Q: What about the outcome [4] of the same molecule?
A: inactive

Q: What about the AC50 [5] of the same molecule?
A: 55.1 µM (active)

Q: What about the AC50 [6] of the same molecule?
A: 42.5 µM (active)

Q: What about the AC50 [7] of the same molecule?
A: 76.1 µM (active)

Q: And the outcome [8]?
A: inactive

Q: And the outcome [9]?
A: inactive

Q: For `CC(C)N(C(=O)SCC(Cl)=C(Cl)Cl)C(C)C`, which outcome [5] is on record?
A: inactive

Q: What about the AC50 [6] of the same molecule?
A: 4.18 µM (active)

Q: What about the outcome [7] of the same molecule?
A: inactive

Q: What about the outcome [8] of the same molecule?
A: inactive

Q: What about the outcome [9] of the same molecule?
A: inactive

Q: Which outcome [5] does the source give for `CCOP(=S)(OCC)SCCSCC` here?
A: inactive

Q: What about the outcome [6] of the same molecule?
A: inactive

Q: What about the outcome [7] of the same molecule?
A: inactive

Q: What about the outcome [8] of the same molecule?
A: inactive

Q: And the outcome [9]?
A: inactive

Q: What does the source list for `CCOP(=S)(OCC)Oc1cc(C)nc(C(C)C)n1`?
A: outcome [5]: inactive; outcome [6]: inactive; outcome [7]: inactive; outcome [8]: inactive; outcome [9]: inactive

Q: Which results are given for `CCOP(=O)(OCC)Oc1cc(C)nc(C(C)C)n1`?
A: outcome [5]: inactive; outcome [6]: inactive; outcome [7]: inactive; outcome [8]: inactive; outcome [9]: inactive

Q: Which results are given for `C=C(C)[C@H]1Cc2c(ccc3c2O[C@@H]2COc4cc(OC)c(OC)cc4[C@@H]2C3=O)O1`?
A: AC50 [5]: 0.0062 µM (active); outcome [5]: inactive; AC50 [6]: 244 nM (active) and 3.4 nM (active); AC50 [7]: 220 nM (active) and 4.24 nM (active); AC50 [8]: 58 nM (active) and 7.87 nM (active); AC50 [9]: 224 nM (active) and 10 nM (active)

Q: For `CCOP(=S)(OCC)OC(Cl)C(Cl)(Cl)Cl` (stereo unspecified), which outcome [5] is on record?
A: inactive

Q: What about the AC50 [6] of the same molecule?
A: 22.8 µM (active)

Q: What about the outcome [7] of the same molecule?
A: inactive

Q: What about the outcome [8] of the same molecule?
A: inactive

Q: And the outcome [9]?
A: inactive

Q: Which outcome [5] does the source give for `CCOP(=O)(NC(C)C)Oc1ccc(SC)c(C)c1` (stereo unspecified) here?
A: inactive

Q: What about the AC50 [6] of the same molecule?
A: 33.7 µM (active)

Q: What about the outcome [7] of the same molecule?
A: inactive

Q: What about the outcome [8] of the same molecule?
A: inactive

Q: What about the outcome [9] of the same molecule?
A: inactive

Q: For `CC1=NNC(=O)N(/N=C/c2cccnc2)C1`, which outcome [5] is on record?
A: inactive

Q: What about the outcome [6] of the same molecule?
A: inactive

Q: What about the outcome [7] of the same molecule?
A: inactive

Q: And the outcome [8]?
A: inactive

Q: And the outcome [9]?
A: inactive

Q: What does the source list for `COP(=O)(NC(C)=O)SC` (stereo unspecified)?
A: outcome [5]: inactive; outcome [6]: inactive; outcome [7]: inactive; outcome [8]: inactive; outcome [9]: inactive

Q: With `CSC1=N[C@@](C)(c2ccccc2)C(=O)N1Nc1ccccc1` as the molecule, how does the outcome [5] read?
A: inactive

Q: What about the outcome [6] of the same molecule?
A: inactive

Q: What about the outcome [7] of the same molecule?
A: inactive

Q: What about the outcome [8] of the same molecule?
A: inactive

Q: And the outcome [9]?
A: inactive

Q: Which results are given for `CC[C@H](C)[C@H]1O[C@]2(C=C[C@@H]1C)C[C@@H]1C[C@@H](C/C=C(\C)[C@@H](O[C@H]3C[C@H](OC)[C@@H](O[C@H]4C[C@H](OC)[C@@H](NC)[C@H](C)O4)[C@H](C)O3)[C@@H](C)/C=C/C=C3\CO[C@@H]4[C@H](O)C(C)=C[C@@H](C(=O)O1)[C@]34O)O2`?
A: AC50 [5]: 932 nM (active) and 1.74 µM (active); AC50 [6]: 1.1 µM (active) and 2.22 µM (active); AC50 [7]: 2.13 µM (active) and 3.89 µM (active); AC50 [8]: 1.27 µM (active); AC50 [9]: 979 nM (active) and 3.08 µM (active)

Q: With `CCOC(=O)CC(SP(=O)(OC)OC)C(=O)OCC` (stereo unspecified) as the molecule, how does the outcome [5] read?
A: inactive

Q: What about the outcome [6] of the same molecule?
A: inactive

Q: And the outcome [7]?
A: inactive

Q: And the outcome [8]?
A: inactive

Q: And the outcome [9]?
A: inactive

Q: Which outcome [5] does the source give for `CCOP(=S)(Oc1cnc(C(C)(C)C)nc1)OC(C)C` (stereo unspecified) here?
A: inactive

Q: What about the outcome [6] of the same molecule?
A: inactive

Q: And the outcome [7]?
A: inactive

Q: And the outcome [8]?
A: inactive

Q: And the outcome [9]?
A: inactive

Q: What does the source list for `COP(=O)(OC)C(O)C(Cl)(Cl)Cl` (stereo unspecified)?
A: outcome [5]: inactive; outcome [6]: inactive; outcome [7]: inactive; outcome [8]: inactive; AC50 [9]: 5.03 µM (active)

Q: Which outcome [5] does the source give for `CCCCSP(=O)(SCCCC)SCCCC` here?
A: inactive

Q: And the outcome [6]?
A: inactive

Q: And the outcome [7]?
A: inactive

Q: And the outcome [8]?
A: inactive

Q: What about the outcome [9] of the same molecule?
A: inactive

Q: For `COP(=O)(OC)OC(Br)C(Cl)(Cl)Br` (stereo unspecified), which AC50 [5] is on record?
A: 34.9 µM (active)

Q: And the AC50 [6]?
A: 35.4 µM (active)

Q: And the AC50 [7]?
A: 39 µM (active)

Q: And the AC50 [8]?
A: 40.9 µM (active)

Q: What about the AC50 [9] of the same molecule?
A: 23.5 µM (active)

Q: Which results are given for `CN1COCN(Cc2cnc(Cl)s2)C1=N[N+](=O)[O-]`?
A: outcome [5]: inactive; outcome [6]: inactive; outcome [7]: inactive; outcome [8]: inactive; outcome [9]: inactive

Q: For `CC(=NC#N)N(C)Cc1ccc(Cl)nc1`, which outcome [5] is on record?
A: inactive

Q: And the outcome [6]?
A: inactive

Q: What about the outcome [7] of the same molecule?
A: inactive

Q: And the outcome [8]?
A: inactive

Q: What about the outcome [9] of the same molecule?
A: inactive

Q: What does the source list for `S=C1NCCN1`?
A: outcome [5]: inactive; outcome [6]: inactive; outcome [7]: inactive; outcome [8]: inactive; outcome [9]: inactive

Q: Which outcome [5] does the source give for `CCCSP(=O)(OCC)SCCC` here?
A: inactive

Q: What about the outcome [6] of the same molecule?
A: inactive

Q: And the outcome [7]?
A: inactive

Q: What about the outcome [8] of the same molecule?
A: inactive

Q: What about the outcome [9] of the same molecule?
A: inactive

Q: Which outcome [5] does the source give for `C[N+]1(C)CCCCC1` here?
A: inactive

Q: And the outcome [6]?
A: inactive

Q: And the outcome [7]?
A: inactive

Q: What about the outcome [8] of the same molecule?
A: inactive

Q: And the outcome [9]?
A: inactive

Q: Which results are given for `CON=C(C(=O)OC)c1ccccc1CON=C(C)c1cccc(C(F)(F)F)c1`?
A: AC50 [5]: 71.2 µM (active); AC50 [6]: 11.8 µM (active); outcome [7]: inactive; AC50 [8]: 1.06 µM (active); AC50 [9]: 24.7 µM (active)

Q: With `O=[N+]([O-])c1cc(C(F)(F)F)c(Cl)c([N+](=O)[O-])c1Nc1ncc(C(F)(F)F)cc1Cl` as the molecule, how does the AC50 [1] read?
A: 20 µM (active)

Q: What about the AC50 (Decorin, DCN (gene 1634)) of the same molecule?
A: 5.88 µM (active)

Q: And the AC50 [2]?
A: 2.6 µM (active)

Q: And the AC50 [3]?
A: 3.25 µM (active)

Q: What about the AC50 [4] of the same molecule?
A: 3.9 µM (active)

Q: What about the AC50 [5] of the same molecule?
A: 0.736 µM (active)

Q: And the AC50 [6]?
A: 0.832 µM (active)

Q: What about the AC50 [7] of the same molecule?
A: 0.73 µM (active)

Q: What about the AC50 [8] of the same molecule?
A: 0.601 µM (active)

Q: What about the AC50 [9] of the same molecule?
A: 1.02 µM (active)
